# In the supplement of paper PMC10849652:
# Of roughly 8,800 targets only a part is listed; those with a hit were picked by preference. About 0.5% of all pairs of compound and target were hits. Values without a mark were called inactive.
# Tests used:
# Test in all cases: log2 fold change, soluble protein after heating vs DMSO (PISA); higher = thermal stabilisation; K562 lysate, 10 uM; active = over 0.2 and 3.5 SD of the protein, either way, in both replicates (recomputed)
# lapatinib = compound: CS(=O)(=O)CCNCc1ccc(-c2ccc3ncnc(Nc4ccc(OCc5cccc(F)c5)c(Cl)c4)c3c2)o1 [lapatinib]
# Summary of the method: (§1)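 Quantification was by TMTpro 16plex LC-MS/MS with equalised channel sums, applied to the supernatant after 21,000xg for 90 min. Samples were crude K562 extract at 1 mg/mL protein in PBS pH 7.4 with 1 mM MgCl2, treated with 10 μM compound for 30 min, heated for 3 min across 48°C-58°C, pooled and brought to 0.5% NP-40 at 4°C. Values are log-two fold changes in thermal stability relative to solvent controls, from duplicates.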
# pictilisib = compound: CS(=O)(=O)N1CCN(Cc2cc3nc(-c4cccc5[nH]ncc45)nc(N4CCOCC4)c3s2)CC1 [pictilisib]
# Summary of the method: as §1
# crizotinib = compound: C[C@@H](Oc1cc(-c2cnn(C3CCNCC3)c2)cnc1N)c1c(Cl)ccc(F)c1Cl [crizotinib]
# Summary of the method: as §1
# [1] = compound: C[C@H](C1=CC=C(C=C1)C(=O)NC2=C3C=CNC3=NC=C2)N
# Summary of the method: as §1
# duvelisib = compound: C[C@H](Nc1ncnc2nc[nH]c12)c1cc2cccc(Cl)c2c(=O)n1-c1ccccc1 [duvelisib]
# Summary of the method: as §1
# gandotinib = compound: Cc1cc(Nc2cc(CN3CCOCC3)c3nc(C)c(Cc4ccc(Cl)cc4F)n3n2)n[nH]1 [gandotinib]
# Summary of the method: as §1
# tozasertib = compound: Cc1cc(Nc2cc(N3CCN(C)CC3)nc(Sc3ccc(NC(=O)C4CC4)cc3)n2)n[nH]1 [tozasertib]
# Summary of the method: as §1
# doramapimod = compound: Cc1ccc(-n2nc(C(C)(C)C)cc2NC(=O)Nc2ccc(OCCN3CCOCC3)c3ccccc23)cc1 [doramapimod]
# Summary of the method: as §1
# bafetinib = compound: Cc1ccc(NC(=O)c2ccc(CN3CC[C@H](N(C)C)C3)c(C(F)(F)F)c2)cc1Nc1nccc(-c2cncnc2)n1 [bafetinib]
# Summary of the method: as §1
# [2] = compound: Cc1cccc(CC(=O)N2CCc3c2ccc(-c2cn(C)c4ncnc(N)c24)c3F)n1
# Summary of the method: as §1
# nilotinib = compound: Cc1cn(-c2cc(NC(=O)c3ccc(C)c(Nc4nccc(-c5cccnc5)n4)c3)cc(C(F)(F)F)c2)cn1 [nilotinib]
# Summary of the method: as §1
# [3] = compound: Cc1nc(Nc2n[nH]c3c2CN(C(=O)N[C@H](CN(C)C)c2ccccc2)C3(C)C)c2sccc2n1
# Summary of the method: as §1
# dasatinib = compound: Cc1nc(Nc2ncc(C(=O)Nc3c(C)cccc3Cl)s2)cc(N2CCN(CCO)CC2)n1 [dasatinib]
# Summary of the method: as §1
# [4] = compound: Cc1ncc(-c2ccnc(Nc3ccc(S(C)(=O)=O)cc3)n2)n1C(C)C
# Summary of the method: as §1
# [5] = compound: Cn1cc(-c2ccc3c(c2)CCN3C(=O)Cc2cccc(C(F)(F)F)c2)c2c(N)ncnc21
# Summary of the method: as §1
# quisinostat = compound: Cn1cc(CNCC2CCN(c3ncc(C(=O)NO)cn3)CC2)c2ccccc21 [quisinostat]
# Summary of the method: as §1
# tipifarnib = compound: Cn1cncc1[C@@](N)(c1ccc(Cl)cc1)c1ccc2c(c1)c(-c1cccc(Cl)c1)cc(=O)n2C [tipifarnib]
# Summary of the method: as §1
# [6] = compound: NC(=O)Nc1cc(-c2cccc(F)c2)sc1C(=O)N[C@H]1CCCNC1
# Summary of the method: as §1
# [7] = compound: NC(=O)c1cnc(N[C@@H]2CCCC[C@@H]2N)nc1Nc1cccc(-n2nccn2)c1
# Summary of the method: as §1
# [8] = compound: NC1(c2ccc(-c3nc4ccn5c(=O)[nH]nc5c4cc3-c3ccccc3)cc2)CCC1
# Summary of the method: as §1
# Sequence of UniProt Q9BXX2 (Q9BXX2 whole entry, looked up): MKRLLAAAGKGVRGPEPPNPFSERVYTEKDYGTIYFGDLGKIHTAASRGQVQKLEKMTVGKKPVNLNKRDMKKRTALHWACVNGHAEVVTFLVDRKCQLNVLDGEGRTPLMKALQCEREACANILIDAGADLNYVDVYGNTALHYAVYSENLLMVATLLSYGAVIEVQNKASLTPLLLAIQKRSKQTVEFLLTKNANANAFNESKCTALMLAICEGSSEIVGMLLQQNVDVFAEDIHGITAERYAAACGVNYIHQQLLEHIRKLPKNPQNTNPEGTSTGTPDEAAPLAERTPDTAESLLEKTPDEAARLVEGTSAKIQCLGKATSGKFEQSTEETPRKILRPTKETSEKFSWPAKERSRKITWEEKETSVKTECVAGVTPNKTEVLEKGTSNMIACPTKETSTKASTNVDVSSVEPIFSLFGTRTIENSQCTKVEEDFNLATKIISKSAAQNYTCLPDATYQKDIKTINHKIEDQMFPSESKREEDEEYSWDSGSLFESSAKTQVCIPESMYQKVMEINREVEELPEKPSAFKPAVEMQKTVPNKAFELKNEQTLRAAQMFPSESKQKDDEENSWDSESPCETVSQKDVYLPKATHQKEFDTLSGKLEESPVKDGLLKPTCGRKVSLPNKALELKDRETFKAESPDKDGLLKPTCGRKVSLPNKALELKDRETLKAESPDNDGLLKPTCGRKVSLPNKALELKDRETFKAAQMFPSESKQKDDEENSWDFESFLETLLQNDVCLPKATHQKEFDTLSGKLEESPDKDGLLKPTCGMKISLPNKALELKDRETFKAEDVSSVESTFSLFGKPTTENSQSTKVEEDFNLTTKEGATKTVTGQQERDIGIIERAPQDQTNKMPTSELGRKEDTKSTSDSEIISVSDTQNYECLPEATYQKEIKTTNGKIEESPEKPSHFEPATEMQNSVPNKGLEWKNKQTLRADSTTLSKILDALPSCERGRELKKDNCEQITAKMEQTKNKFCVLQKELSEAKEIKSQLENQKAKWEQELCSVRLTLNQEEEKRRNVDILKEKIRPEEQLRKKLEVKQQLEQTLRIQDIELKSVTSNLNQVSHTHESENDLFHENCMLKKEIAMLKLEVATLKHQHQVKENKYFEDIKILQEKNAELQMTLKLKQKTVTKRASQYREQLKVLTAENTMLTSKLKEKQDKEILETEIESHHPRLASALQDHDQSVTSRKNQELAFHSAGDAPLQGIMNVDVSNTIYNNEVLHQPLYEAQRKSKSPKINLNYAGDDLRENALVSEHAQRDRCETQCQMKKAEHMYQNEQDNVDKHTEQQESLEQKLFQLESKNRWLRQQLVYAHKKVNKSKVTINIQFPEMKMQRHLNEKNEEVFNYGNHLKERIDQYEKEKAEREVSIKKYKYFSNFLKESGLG
# Sequence of UniProt Q9P1F3 (Q9P1F3 whole entry, looked up): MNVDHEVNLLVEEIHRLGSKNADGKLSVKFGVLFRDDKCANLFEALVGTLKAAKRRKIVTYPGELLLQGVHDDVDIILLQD
# Sequence of UniProt Q8N8A2 (Q8N8A2 whole entry, looked up): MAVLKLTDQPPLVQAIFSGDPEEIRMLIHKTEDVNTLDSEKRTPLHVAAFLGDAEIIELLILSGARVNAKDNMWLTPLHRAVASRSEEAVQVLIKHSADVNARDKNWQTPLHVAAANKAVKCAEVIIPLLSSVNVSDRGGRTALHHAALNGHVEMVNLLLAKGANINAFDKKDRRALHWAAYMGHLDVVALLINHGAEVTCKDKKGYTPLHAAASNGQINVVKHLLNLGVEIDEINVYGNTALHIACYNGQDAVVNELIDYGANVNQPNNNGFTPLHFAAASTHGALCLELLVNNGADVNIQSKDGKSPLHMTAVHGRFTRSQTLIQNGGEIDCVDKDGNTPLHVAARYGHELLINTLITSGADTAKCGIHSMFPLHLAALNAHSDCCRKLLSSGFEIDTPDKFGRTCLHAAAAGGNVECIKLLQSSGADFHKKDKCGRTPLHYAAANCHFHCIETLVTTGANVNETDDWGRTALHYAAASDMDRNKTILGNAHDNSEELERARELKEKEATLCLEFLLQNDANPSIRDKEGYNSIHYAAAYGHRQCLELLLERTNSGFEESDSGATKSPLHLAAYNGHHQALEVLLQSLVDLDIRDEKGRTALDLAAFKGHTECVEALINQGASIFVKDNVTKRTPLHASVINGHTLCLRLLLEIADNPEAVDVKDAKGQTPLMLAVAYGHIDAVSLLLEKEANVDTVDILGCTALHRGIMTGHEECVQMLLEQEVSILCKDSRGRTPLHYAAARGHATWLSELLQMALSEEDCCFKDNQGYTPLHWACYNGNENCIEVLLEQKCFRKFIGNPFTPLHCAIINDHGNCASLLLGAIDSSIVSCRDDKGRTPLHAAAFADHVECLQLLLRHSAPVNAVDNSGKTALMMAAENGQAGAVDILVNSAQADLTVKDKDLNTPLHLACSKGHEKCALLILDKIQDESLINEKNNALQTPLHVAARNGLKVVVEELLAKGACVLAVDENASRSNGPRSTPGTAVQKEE
# Sequence of UniProt Q9UH62 (Q9UH62 whole entry, looked up): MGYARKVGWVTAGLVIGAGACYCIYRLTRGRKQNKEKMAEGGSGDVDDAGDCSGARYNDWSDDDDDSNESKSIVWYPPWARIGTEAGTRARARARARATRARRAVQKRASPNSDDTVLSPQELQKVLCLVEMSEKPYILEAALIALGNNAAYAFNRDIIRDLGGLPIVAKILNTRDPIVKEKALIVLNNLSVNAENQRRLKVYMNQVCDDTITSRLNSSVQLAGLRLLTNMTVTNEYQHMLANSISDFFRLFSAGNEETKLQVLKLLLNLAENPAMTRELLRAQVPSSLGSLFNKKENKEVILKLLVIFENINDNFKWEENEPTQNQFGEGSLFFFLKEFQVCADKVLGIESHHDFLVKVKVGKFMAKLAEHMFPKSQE
# Sequence of UniProt Q9NP73 (Q9NP73 whole entry, looked up): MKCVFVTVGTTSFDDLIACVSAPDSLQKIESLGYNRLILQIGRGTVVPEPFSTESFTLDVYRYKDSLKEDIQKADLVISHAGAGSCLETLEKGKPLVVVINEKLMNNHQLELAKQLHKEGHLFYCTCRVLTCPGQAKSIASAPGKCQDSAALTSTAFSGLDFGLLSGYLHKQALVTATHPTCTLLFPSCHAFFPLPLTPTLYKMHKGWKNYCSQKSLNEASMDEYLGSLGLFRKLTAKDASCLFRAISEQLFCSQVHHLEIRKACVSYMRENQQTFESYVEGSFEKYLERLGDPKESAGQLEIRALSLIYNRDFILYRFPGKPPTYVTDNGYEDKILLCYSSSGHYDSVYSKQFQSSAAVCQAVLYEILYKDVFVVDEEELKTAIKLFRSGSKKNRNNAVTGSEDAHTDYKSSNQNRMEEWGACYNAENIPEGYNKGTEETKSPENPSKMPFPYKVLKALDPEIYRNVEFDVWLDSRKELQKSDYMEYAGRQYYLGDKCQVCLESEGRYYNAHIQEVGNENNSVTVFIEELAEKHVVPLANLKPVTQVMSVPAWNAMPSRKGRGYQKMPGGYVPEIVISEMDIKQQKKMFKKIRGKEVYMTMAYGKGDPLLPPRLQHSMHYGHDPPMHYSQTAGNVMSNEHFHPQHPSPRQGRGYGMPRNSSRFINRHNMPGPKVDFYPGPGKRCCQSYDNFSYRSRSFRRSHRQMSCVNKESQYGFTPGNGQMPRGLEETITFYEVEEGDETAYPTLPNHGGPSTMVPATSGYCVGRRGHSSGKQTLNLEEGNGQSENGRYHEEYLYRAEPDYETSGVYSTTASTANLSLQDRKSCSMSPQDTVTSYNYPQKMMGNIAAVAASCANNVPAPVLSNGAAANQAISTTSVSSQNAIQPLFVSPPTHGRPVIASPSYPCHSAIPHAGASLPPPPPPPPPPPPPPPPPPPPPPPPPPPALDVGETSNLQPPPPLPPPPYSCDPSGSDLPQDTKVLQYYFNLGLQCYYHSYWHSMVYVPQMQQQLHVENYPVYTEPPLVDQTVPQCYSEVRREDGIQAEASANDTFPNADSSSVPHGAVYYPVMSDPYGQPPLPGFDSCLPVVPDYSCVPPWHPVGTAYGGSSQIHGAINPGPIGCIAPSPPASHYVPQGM
# Sequence of UniProt Q6AI12 (Q6AI12 whole entry, looked up): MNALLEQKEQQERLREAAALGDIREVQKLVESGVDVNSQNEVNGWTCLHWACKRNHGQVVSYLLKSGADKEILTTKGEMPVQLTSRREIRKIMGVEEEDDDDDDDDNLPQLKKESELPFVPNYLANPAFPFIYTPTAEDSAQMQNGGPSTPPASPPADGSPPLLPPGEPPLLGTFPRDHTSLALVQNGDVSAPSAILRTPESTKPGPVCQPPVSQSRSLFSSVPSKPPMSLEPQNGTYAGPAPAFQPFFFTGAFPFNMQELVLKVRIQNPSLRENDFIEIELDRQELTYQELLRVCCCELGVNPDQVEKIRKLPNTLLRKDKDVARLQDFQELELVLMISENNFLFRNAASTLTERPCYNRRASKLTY
# Sequence of UniProt Q9BTT0 (Q9BTT0 whole entry, looked up): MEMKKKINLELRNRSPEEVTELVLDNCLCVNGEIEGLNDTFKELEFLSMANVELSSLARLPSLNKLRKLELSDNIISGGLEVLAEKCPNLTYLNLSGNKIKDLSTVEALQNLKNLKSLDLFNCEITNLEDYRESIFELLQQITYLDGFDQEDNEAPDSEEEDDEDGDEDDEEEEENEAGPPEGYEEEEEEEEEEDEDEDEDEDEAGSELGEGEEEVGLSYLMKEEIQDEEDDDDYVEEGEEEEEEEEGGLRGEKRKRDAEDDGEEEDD
Target,log2 fold change (lapatinib),log2 fold change (pictilisib),log2 fold change (crizotinib),log2 fold change [1],log2 fold change (duvelisib),log2 fold change (gandotinib),log2 fold change (tozasertib),log2 fold change (doramapimod),log2 fold change (bafetinib),log2 fold change [2],log2 fold change (nilotinib),log2 fold change [3],log2 fold change (dasatinib),log2 fold change [4],log2 fold change [5],log2 fold change (quisinostat),log2 fold change (tipifarnib),log2 fold change [6],log2 fold change [7],log2 fold change [8]
ALDH18A1 (UniProt P54886),-0.052,-0.063,-0.034,0.001,-0.017,-0.064,0.002,0.047,-0.006,0.018,0,-0.023,-0.027,-0.004,0.007,-0.06,-0.001,0.025,0.023,-0.019
ANKRD44 isoform 2 (UniProt Q8N8A2),-0.004,0.046,–,-1.57 (active),–,0.465,0.12,–,-0.405,0.766 (active),-0.19,-0.03,–,-0.216,–,–,0,–,-0.019,0.025
ABRACL (UniProt Q9P1F3),0.154,-0.075,-0.105,-0.053,-0.239,-0.003,–,-0.014,0.09,-0.047,0.194,0.006,-0.119,-0.042,-0.067,0.053,0.023,-0.083,0.037,-0.076
ANKRD30B (UniProt Q9BXX2),-0.049,-0.068,–,-0.558 (active),0.087,0.337,-0.005,–,-0.163,0.397,0.061,-0.076,-0.061,0.072,-0.015,–,-0.065,–,0.059,-0.051
ALG13 isoform 2 (UniProt Q9NP73),–,–,–,0.054,–,-0.088,–,–,–,0.106,0.142,-0.082,–,-0.066,–,–,0.371,–,–,–
ACTG1 (UniProt K7EM38),-0.08,–,–,–,–,–,0.207,–,–,–,–,–,–,–,–,–,–,–,0.171,–
ANXA2 (UniProt H0YL33),0.026,-0.028,-0.048,0.284,0.044,-0.163,–,0.017,0.031,-0.054,-0.153,0.008,-0.069,0.074,0.022,0.134,0.199,-0.196,-0.078,0.089
ANP32E isoform 3 (UniProt Q9BTT0),–,-0.012,–,-0.843 (active),–,0.213,0.165,–,-0.14,0.439,–,–,–,–,–,–,–,–,–,–
ARMCX3 (UniProt Q9UH62),-0.058,0.005,-0.076,0.078,0.064,-0.064,0.005,-0.003,-0.044,0.032,0.023,-0.028,-0.107,-0.003,0.067,-0.057,-0.008,0.04,0.008,-0.002
ANKRD40 (UniProt Q6AI12),–,-0.116,-0.022,-0.018,-0.171,-0.032,0.249,-0.027,-0.149,-0.067,-0.04,-0.115,0.197,0.071,-0.064,-0.161,0.137,-0.001,–,-0.119
